Assay outcomes: PubChem, several laboratories
This is a sample that favours compounds with a hit; in the whole collection about 4.2% have one here.
PfHsp90 set2 – growth inhibition of yeast expressing Plasmodium Hsp90 | S. cerevisiae expressing PfHsp90, BacTiter-Glo ATP, 48 h; yeast lacking PDR1 and PDR3 efflux regulators | inhibition, % at 9.4 µM | 0.32% of 310,000 active;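 active = every replicate shows inhibition above about 80%, whatever the replicate mean, limit read from the data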;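 note: 0% = DMSO neutral controls and 100% = 20 µM radicicol positive controls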
TIM10 inh – inhibits growth of TIM10 yeast strain; S. cerevisiae TIM10 strain growth, BacTiter-Glo luminescence, 24 h; inhibition, % at 10 µM; 1.4% of 330,000 active; AID 463195;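 active = inhibition of 40% or more at the single tested concentration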;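 note: wild-type TIM10 isogenic control strain grown at permissive 25 °C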
tim23-1 inh – inhibits growth of tim23-1 mutant yeast; S. cerevisiae tim23-1 growth, BacTiter-Glo luminescence, 24 h; inhibition, % at 20 µM; 1.3% of 330,000 active; AID 463212;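 active = growth inhibition of the mutant yeast at or above 50%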;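 note: temperature-sensitive mutant grown at 25 °C; plate controls were DMSO-treated mutant yeast for no effect and medium wells lacking yeast for full effect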
tim10-1 inh – inhibits growth of tim10-1 mutant yeast | S. cerevisiae tim10-1 ts strain growth, BacTiter-Glo, 24 h | inhibition, % at 20 µM | 2.2% of 330,000 active;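 active = inhibition of at least 40%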;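 note: mutant grown at 25 °C; 0% = DMSO wells with yeast and 100% = wells holding no yeast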
NALP1 inh – inhibitors of NALP1 inflammasome in yeast | AID 2071 | S. cerevisiae NALP1/ASC/caspase-1 growth, X-gal OD620, 72 h | 0.61% of 280,000 active | inhibition, % at 10 µM; in the data active = inhibition mostly above about 24%, no sharp cut-off; inactive = mostly below about 32%
NLRP3 yeast inh – inhibitors of NALP3 inflammasome in yeast; Yeast reconstituted NLRP3/ASC/caspase-1, beta-gal luminescence, 24 h; inhibition, % at 10 µM; AID 2825; 0.39% of 330,000 active;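 active = inhibition of 50% or more; inactive = inhibition below 50%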;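 note: plate controls were induced DMSO wells for no effect and uninduced yeast grown without galactose for full effect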
tim10-1 confirm – tim10-1 yeast growth inhibition, confirmed | inhibition, % at 20 µM | S. cerevisiae tim10-1 ts strain growth, BacTiter-Glo, 24 h | AID 463213 | shares compounds with tim10-1 inh | 56% of 7,400 active;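 active = inhibition of yeast growth at or above a set limit in either of two repeat tests at 20 µM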;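 note: tim10-1 mutant grown at permissive 25 °C to find synthetic lethal compounds; 0% = DMSO yeast wells and 100% = medium wells without yeast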
Starred values were filed as active, the others as inactive; / = not tested or not shown.

SMILES | PfHsp90 set2 | TIM10 inh | tim23-1 inh | tim10-1 inh | NALP1 inh | NLRP3 yeast inh | tim10-1 confirm
Cc1c(Cc2ccccc2)sc(/N=C/c2ccc3ccccc3c2)c1C(N)=O | -26 | / | / | / | 21 | / | /
COc1ccccc1NC(CC(=O)c1ccccc1)C(=O)OCC(=O)c1ccc(F)cc1 (centres undefined) | 0 | 34 | 33 | 45* | 11 | -41 | 40*
Cn1c(=O)c2c(nc(SCC(=O)NCc3ccc4c(c3)OCO4)n2Cc2ccc(Cl)cc2)n(C)c1=O | / | 23 | 13 | 41* | 4 | 3 | 5
c1ccn2cc(C34CC5CC(CC(C5)C3)C4)nc2c1 | / | 36 | 49 | 53* | -8 | 0 | 39*
CCN(C(=O)CSc1nc2ccc(Cl)cc2[nH]1)C1CCS(=O)(=O)C1 (centres undefined) | -3 | -1 | -8 | -6 | / | 16 | /
CC(C)Nc1nc(NC(C)C)nc(SCCOC(=O)Nc2ccc(Cl)cc2Cl)n1 | 21 | 17 | 18 | 33 | 38 | 12 | /
CC(C)(Oc1ccc(Cl)cc1)C(=O)O/N=C(\N)c1ccncc1 | 1 | 5 | 3 | 47* | 5 | 31 | 3
CC(C)(C)c1ccc(/C=C/C(=O)N2CCN(c3ncccn3)CC2)cc1 | -18 | 29 | 34 | 43* | 33 | 22 | 35*
Cc1sc(N)nc1C12CC3CC(CC(C3)C1)C2 | -31 | 20 | 17 | 46* | 6 | 27 | 16
COc1ccc(-c2cnn3c4c(c(C)nc23)CCN4C(C)C)cc1OC | 23 | 15 | -2 | 43* | 31 | 13 | 25
O=S(=O)(c1ccc(S(=O)(=O)N2CCOCC2)cc1)N1CCCC1 | -1 | 10 | 11 | 8 | 8 | 25 | /
O=C(c1ccccc1)c1sc(N2CCCCCC2)nc1-c1ccccc1 | / | 18 | 36 | 43* | 21 | 6 | 16
CNC(=O)C(C)Sc1ccc(S(=O)(=O)N2CCOCC2)cn1 (centres undefined) | -10 | 13 | 4 | -9 | / | 3 | /
Cc1cc2c(n1-c1ccc(Br)cc1)CC(C)(C)CC2=O | / | 26 | 40 | 49* | -13 | 1 | 33*
O=c1oc2ccccc2cc1NCc1ccccc1O | -49 | 11 | 38 | 41* | 15 | -8 | 7
Cc1noc(C)c1S(=O)(=O)Nc1ccccc1Oc1ccccc1 | 0 | 37 | 39 | 36 | 8 | -11 | /
CCOC(=O)c1cnc2c(OC)cccc2c1N1CCN(c2ccc(OC)cc2)CC1 | 8 | 4 | 12 | 40* | -16 | 16 | 17
OCC[C@H]1C[C@@H](O)[C@H](O)[C@]2(Cc3ccccc3CO2)O1 | 20 | 6 | 5 | 3 | / | 15 | /
COc1ccccc1N1CCN(C2CC(=O)N(c3cccc(Br)c3)C2=O)CC1 (centres undefined) | -18 | 11 | 27 | 49* | -4 | 18 | 36*
Cc1ccc(S(=O)(=O)N(C)CC(=O)N2CCN(Cc3ccccc3)CC2)cc1 | -4 | 29 | 18 | 47* | 6 | 16 | 23
CN1C(C)(C)CC(=NOC(=O)c2ccccc2)CC1(C)C | / | -9 | -1 | 12 | -6 | 6 | /
COc1ccc(/C=C/C(=O)CC(O)(c2ccccc2)C(F)(F)F)cc1 (centres undefined) | / | 30 | 40 | 47* | -4 | 15 | 36*
COc1cc(OC)c(C(=O)O/N=C(\N)c2ccc(C)cc2)cc1OC | -14 | 33 | 36 | 46* | 9 | 16 | 49*
Cc1ccc(-c2csc(N3CCN(CCCn4c(-c5ccncc5)nc5ccccc54)CC3)n2)cc1 | -9 | -1 | -14 | 40* | 20 | -2 | 19
COc1cc2nc(N(CCN(C)C)C(=O)c3ccc4ccccc4c3)sc2cc1OC | -22 | 10 | 22 | 5 | 10 | 8 | /
SMILES | PfHsp90 set2 | TIM10 inh | tim23-1 inh | tim10-1 inh | NALP1 inh | NLRP3 yeast inh | tim10-1 confirm
COc1cc(/C=C(/C#N)C(=O)Nc2ccccc2)c(Br)cc1OCc1ccc(C(=O)O)cc1 | -32 | 31 | 42 | 43* | / | -55 | 40*
COc1ccccc1N1CCN(c2cc(N3CCCC3)nc(C)n2)CC1 | 14 | 7 | 20 | 15 | 19 | 12 | /
CCOc1ccc(N2C(=O)CC(NCCNc3ccc([N+](=O)[O-])cn3)C2=O)cc1 (centres undefined) | -3 | 6 | 12 | 53* | 9 | 11 | 28*
Cc1cc(NC(c2cccnc2)c2ccc3cccnc3c2O)no1 (centres undefined) | -16 | -40 | 11 | 31 | 12 | 24 | /
CN1/C(=C/C(=O)C2CC2)C(C)(C)c2ccccc21 | 4 | -21 | 10 | -2 | 1 | 25 | /
Fc1ccc(Oc2nc(-c3ccccc3)nnc2C(F)(F)F)cc1 | / | 38 | 47 | 50* | 11 | -16 | 23
O=S(=O)(NCCCSc1ccccc1)c1ccccc1F | 5 | 5 | 48 | 42* | 21 | 41 | 18
Cc1[nH]c(C(=O)O)c(C#N)c1C(=O)c1ccccc1 | 14 | 6 | 5 | 8 | 4 | 4 | /
CCN1CCN(C2=C(NS(=O)(=O)c3ccccc3)C(=O)c3ccccc3C2=O)CC1 | 7 | 15 | 9 | 4 | -1 | 26 | /
CCCc1[nH]n(-c2nc3ccccc3s2)c(=O)c1C=NCCCOC | 3 | 20 | 6 | 7 | -18 | 3 | /
CCOc1ccccc1N1CCN(C(=O)c2ccc(NS(=O)(=O)c3ccc4[nH]c(=O)[nH]c4c3)cc2)CC1 | 29 | -3 | -1 | 5 | / | 18 | /
Cc1cc(C)c(C)c(S(=O)(=O)ON2C(=O)c3ccccc3C2=O)c1C | -11 | 27 | 36 | 59* | 35 | 23 | 61*
COc1cccc(Oc2nnnn2-c2ccccc2)c1 | 10 | 22 | 34 | 42* | -17 | -56 | 33*
CCCCOc1cccc(-c2cc(C(=O)NNC(=S)NCC)c3ccccc3n2)c1 | -14 | 18 | 11 | 41* | 18 | 5 | 37*
C=C(C)C1Cc2nc(N)nc(C)c2C1 (centres undefined) | -11 | 4 | -8 | 3 | 33 | -1 | /
CSc1ccccc1OCc1cc(C(=O)N2CCN(c3ncccn3)CC2)no1 | -5 | 33 | 45 | 46* | 4 | 16 | 29
Cc1ccc(NC(=S)NNC(=O)CSc2nc3ccccc3c(=O)n2-c2ccc(C)cc2)cc1 | -76 | 33 | 37 | 57* | 10 | -2 | 34*
CC(=O)N1CCCc2cc(S(=O)(=O)N3CCCC(C)C3)ccc21 (centres undefined) | 18 | 1 | 13 | 26 | 3 | 9 | /
O=C(Nc1ccc2c(c1)OCCO2)c1cnc2ccccn2c1=O | 21 | 17 | 8 | 14 | / | 25 | /
